Screening data as filed in PubChem.
Sampled rows, rich in hits. Any-hit rate of the full collection: about 2.4%.
D2 ag-1: agonists of human D2 dopamine receptor (beta-arrestin). P14416. DiscoveRx PathHunter D2 beta-arrestin, luminescence, 90 min; 100% = 57 uM dopamine signal. 360,000 tested, 0.084% active. activation, % (concentration not given with the values). AID 624465; in the data active means activation above about 40%; inconclusive means between about 15% and that limit
Target sequence (P14416 whole entry, looked up): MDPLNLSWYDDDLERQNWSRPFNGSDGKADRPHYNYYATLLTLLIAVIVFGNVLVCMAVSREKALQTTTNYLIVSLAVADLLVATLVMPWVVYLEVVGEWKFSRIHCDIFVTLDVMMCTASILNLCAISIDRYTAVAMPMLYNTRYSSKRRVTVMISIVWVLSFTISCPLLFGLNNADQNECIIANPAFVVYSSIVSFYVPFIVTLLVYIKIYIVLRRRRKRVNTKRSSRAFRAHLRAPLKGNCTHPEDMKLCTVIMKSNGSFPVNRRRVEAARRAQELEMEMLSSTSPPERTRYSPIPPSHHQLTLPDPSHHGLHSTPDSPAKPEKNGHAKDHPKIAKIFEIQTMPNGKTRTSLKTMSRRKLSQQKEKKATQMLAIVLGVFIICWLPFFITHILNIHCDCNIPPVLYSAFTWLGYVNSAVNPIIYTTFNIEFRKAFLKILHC
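DiscoveRx PathHunter D2 beta-arrestin cells (2,100/well) attached overnight, then compound-stimulated 90 min at 37 C in HBSS/10 mM HEPES/0.1% Tween-20 buffer; beta-galactosidase complementation read by luminescence after 1 h at ambient temperature. Dopamine 57 uM final (EC100) as control.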
D2 ag-2: D2 dopamine receptor (human) agonism | activation, % at 2 µM | 340,000 tested, 0.53% active | HEK293 T-REx D2 cells, calcium flux agonist mode | P14416;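 active means activation over 3 SD above normal in the single-dose calcium agonist read, cut at about 30% in these data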; further: 0% is about no effect
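Agonism scored from kinetic calcium signal (1 read/sec, 180 s) following compound pin transfer, after a 10 s baseline. Cells: HEK293 Trex line expressing inducible D2 receptor coupled to calcium, dye-loaded after overnight culture at 30 C.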
D2 antag: antagonists of human D2 dopamine receptor | 340,000 tested, 2% active | inhibition, % at 10 µM | HEK293 TREx D2 cells, calcium flux, dopamine EC80 | P14416; in the data active means inhibition above about 30%; inactive means below that, where a call was filed; further: 0% is about no effect
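Tetracycline-induced HEK293 T-REx cells expressing D2 force-coupled to calcium signalling were dye-loaded, exposed to compound for 180 s, then challenged with an EC80 of dopamine; calcium flux was followed kinetically for a further 180 s.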
D2 PAM-1: positive allosteric modulators of human D2 dopamine receptor. potentiation, % (concentration not given with the values). DiscoveRx D2 beta-arrestin cells, luminescence, 90 min; 100% = 57 uM dopamine signal. P14416. 360,000 tested, 0.23% active; in the data active means potentiation above about 50%; inconclusive means mostly about 30% to 49%
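PathHunter beta-arrestin assay in DiscoveRx D2 cells. Compounds were added with an EC20 of dopamine (50 nM final) for 90 min at 37 deg C. Luminescence was read 1 h after detection reagent, with 57 uM dopamine as the EC100 control.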
D2 PAM-2: D2 dopamine receptor (human) potentiation. P14416. HEK293 T-REx D2, calcium flux, EC20 dopamine potentiation. potentiation, % at 10 µM. 340,000 tested, 0.34% active;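 active means potentiation over 3 SD above the plate norm, cut at about 30% in these data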; further: 0% is about no effect
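Tetracycline-induced HEK293 T-REx cells force-coupled to calcium signalling expressed D2; compounds were pin-added after a 10 s baseline, read kinetically 180 s, then an EC20 dopamine challenge followed with a further 180 s calcium read.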
D3 arrestin ag: confirmation of human D3 dopamine receptor agonists, beta-arrestin; AID 720506; DiscoveRx D3 beta-arrestin cells, luminescence, 90 min; Potency, µM (highest dose often 76.9 µM), for inactives: at the top dose activation, most hits filed as activators; 2,300 tested, 4% active; shares compounds with D2 ag-2;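 further: potency means the concentration at half of the fitted maximal effect; 100% = dopamine control response; nearly all actives have a fitted effect of over 70% in size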
D2 ag-3: activates human D2 dopamine receptor in D3 counterscreen; shares compounds with D2 ag-2; DiscoveRx PathHunter D2 beta-arrestin, luminescence, 90 min; response scale: percent relative to full dopamine signal; Potency, µM (top dose mostly 76.9 µM), for the others: at the top dose activation, actives largely listed as activators; 2,300 tested, 5.9% active; AID 720507; further: potency means the concentration at half of the fitted maximal effect; % of control where 0% means no effect; nearly all actives have a fitted effect of over 70% in size
* hit, by the source's call. Unless noted, the call rests on the fitted dose curve; in most records, active means well fitted activation curve with a large enough effect; inconclusive means small, poorly fitted or top-dose-only effect; inactive means flat fitted curve, though single readings scatter.

How did O=C(c1ccco1)N1CCN(C(=O)C2CCN(S(=O)(=O)c3cccs3)CC2)CC1 do in these assays?
D2 ag-1: -5; D2 ag-2: 1; D2 antag: -1; D2 PAM-1: -13; D2 PAM-2: -11; D3 arrestin ag: 0%; D2 ag-3: 1%

Results for CN(Cc1ccccc1)C(=O)c1ccc(NC(=O)Cc2cccc(NC(=O)C3CCCN(C(=O)C4CCC4)C3)c2)cc1 (configuration not stated) ?
D2 ag-1: -3; D2 ag-2: 1; D2 antag: -4; D2 PAM-1: -14; D2 PAM-2: 8; D3 arrestin ag: -3%; D2 ag-3: 6%

What do the screens show for `O=c1c2cc([N+](=O)[O-])ccc2nc(CN2CCN(c3ccccn3)CC2)n1-c1ccccc1F`?
D2 ag-1: 0; D2 ag-2: 27; D2 antag: -24; D2 PAM-1: -3; D2 PAM-2: -21; D3 arrestin ag: 13%; D2 ag-3: 8%

Results for COc1cc(OC)c2ccc(=O)oc2c1C(CCN1CCN(c2ccccc2)CC1)c1ccc(N(C)C)cc1 (configuration not stated) ?
D2 ag-1: 2; D2 ag-2: 53*; D2 antag: 62*; D2 PAM-1: -20; D2 PAM-2: -15; D3 arrestin ag: 1%; D2 ag-3: 12%

What do the screens show for `COCCn1nnnc1C(c1ccc(O)c(OC)c1)N1CCc2ccccc2C1` (configuration not stated)?
D2 ag-1: 2; D2 ag-2: 1; D2 antag: 44*; D2 PAM-1: -1; D2 PAM-2: -18

Results for N#Cc1c(/N=C\c2ccc(O)c([N+](=O)[O-])c2)sc2c1CCCC2 ?
D2 ag-1: inconclusive; D2 ag-2: 67*; D2 antag: 18; D2 PAM-1: 20; D2 PAM-2: -23; D3 arrestin ag: inconclusive; D2 ag-3: 13%

How did c1ccc(CCNCC2COc3ccccc3O2)cc1 (configuration not stated) do in these assays?
D2 ag-1: 4; D2 ag-2: 32*; D2 antag: 24; D2 PAM-1: -13; D2 PAM-2: -22; D3 arrestin ag: 2%; D2 ag-3: 3%

How did CCOC(=O)Cc1csc(NC(=O)CN2CCOCC2)n1 do in these assays?
D2 ag-1: 1; D2 ag-2: 0; D2 antag: 9; D2 PAM-1: -4; D2 PAM-2: 3; D3 arrestin ag: -6%; D2 ag-3: 0%

What do the screens show for `CCCN1CCC2(CC1)C(C#N)=C(N)Oc1c2sc2nc(C)cc(C)c12`?
D2 ag-1: 11; D2 ag-2: 78*; D2 antag: 96*; D2 PAM-1: -3; D2 PAM-2: -21; D3 arrestin ag: 22%; D2 ag-3: -2%

What do the screens show for `Cc1c(C)n(Cc2ccc(F)cc2)c2ccc(C(=O)N3CCN(c4ccc(F)cc4)CC3)cc12`?
D2 PAM-2: -3

What do the screens show for `CC(C)(C)OC(=O)N1CCC(CNC(=O)c2ccc(F)cc2F)CC1`?
D2 ag-1: 3; D2 ag-2: 0; D2 antag: -3; D2 PAM-1: 0; D2 PAM-2: 2

Results for Clc1ccc(CN2CCN(c3ccccc3)CC2)cn1 ?
D2 ag-1: inconclusive; D2 ag-2: 74*; D2 antag: 90*; D2 PAM-1: 11; D2 PAM-2: -22; D3 arrestin ag: inconclusive; D2 ag-3: inconclusive

Results for CCOC(=O)N1CCC(Nc2c(NCCN3CCN(c4ccccc4F)CC3)c(=O)c2=O)CC1 ?
D2 ag-1: 2; D2 ag-2: 43*; D2 antag: 24; D2 PAM-1: -11; D2 PAM-2: -9; D3 arrestin ag: inconclusive; D2 ag-3: 3%

What do the screens show for `CCCCN=C(C)C1=C(O)CSC1=O`?
D2 ag-1: 0; D2 ag-2: 0; D2 antag: -2; D2 PAM-1: -1; D2 PAM-2: 5

Results for CC(C)OC(=O)CC12CN3CC(CC(=O)OC(C)C)(CN(C1)C(=O)c1ccccc1C3=O)C2=O ?
D2 ag-1: 2; D2 ag-2: -1; D2 antag: -1; D2 PAM-1: -9; D2 PAM-2: 3

How did CC(C)C(=O)Nc1ccc2c(c1)nc(CCN1CCN(c3ccccn3)CC1)n2C do in these assays?
D2 ag-1: inconclusive; D2 ag-2: 67*; D2 antag: 33*; D2 PAM-1: -2; D2 PAM-2: -22; D3 arrestin ag: inconclusive; D2 ag-3: 16%

How did CN(C)CCNC(=O)C12CC3(C)CC(C)(CC(C)(C3)C1)C2 do in these assays?
D2 ag-1: -1; D2 ag-2: 27; D2 antag: 2; D2 PAM-1: -29; D2 PAM-2: -15; D3 arrestin ag: -16%; D2 ag-3: -3%

What do the screens show for `O=c1cc(-c2ccc(OCc3ccccc3)cc2)oc2cc(OCc3ccccc3)cc(OCc3ccccc3)c12`?
D2 ag-1: 1; D2 PAM-1: 2

How did COc1ccc(O)c(-c2nc(N)nc(N)n2)c1 do in these assays?
D2 ag-1: -1; D2 ag-2: 0; D2 antag: -11; D2 PAM-1: -5; D2 PAM-2: 14; D3 arrestin ag: -4%; D2 ag-3: -4%

What do the screens show for `O=C(CN1CCN(CCC(=O)Nc2ccccc2F)CC1)Nc1ccc(F)cc1`?
D2 ag-1: -3; D2 ag-2: 1; D2 antag: 15; D2 PAM-1: -21; D2 PAM-2: -9

How did COc1cccc(C(=O)NCC2CCCO2)c1 (configuration not stated) do in these assays?
D2 ag-2: 0; D2 antag: 4; D2 PAM-2: 10

How did CCN(CC(=O)NCc1cccs1)C(=O)COc1ccccc1C#N do in these assays?
D2 ag-1: -2; D2 ag-2: 0; D2 antag: -23; D2 PAM-1: -8; D2 PAM-2: 4

What do the screens show for `O=C(NCCCN1CCN(c2cccc(Cl)c2)CC1)c1cccc(N2CCCC2=O)c1`?
D2 ag-1: 2; D2 ag-2: 48*; D2 antag: 13; D2 PAM-1: -42; D2 PAM-2: -24; D3 arrestin ag: -4%; D2 ag-3: 7%

What do the screens show for `Cc1c(C)n(C)c2ccc(C(=O)N3CCN(c4ccccn4)CC3)cc12`?
D2 ag-1: 11; D2 ag-2: 56*; D2 antag: 31*; D2 PAM-1: 11; D2 PAM-2: -21; D3 arrestin ag: inconclusive; D2 ag-3: 20%

What do the screens show for `Cc1ccc(S(=O)(=O)N(C)C)cc1NC(=O)C1CCCC1`?
D2 ag-1: -11; D2 ag-2: 1; D2 antag: -9; D2 PAM-1: -27; D2 PAM-2: -11
